Assay results reported in PubChem BioAssay AID376 (PDSP, 2006).
Hit rate of the full screen: of about 2,000 compounds, about 250 (12%) were called active. Rule as the data show it: active = hERG blockade below about -20% or above about 20%; inactive = in between. The sample as a whole holds a higher share of actives than the screen did.

Biological target: Voltage-gated inwardly rectifying potassium channel KCNH2 (Homo sapiens) (UniProt Q12809)
Assay: KCNH2 potassium channel function modulators, cell-based (AID 376);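 also: 0% = buffer alone and 100% = reference blocker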
Details: hERG-expressing cells, channel activity single-concentration screen; concentration not given here

Voltage-gated inwardly rectifying potassium channel KCNH2 (Homo sapiens), sequence (Q12809 whole entry, looked up): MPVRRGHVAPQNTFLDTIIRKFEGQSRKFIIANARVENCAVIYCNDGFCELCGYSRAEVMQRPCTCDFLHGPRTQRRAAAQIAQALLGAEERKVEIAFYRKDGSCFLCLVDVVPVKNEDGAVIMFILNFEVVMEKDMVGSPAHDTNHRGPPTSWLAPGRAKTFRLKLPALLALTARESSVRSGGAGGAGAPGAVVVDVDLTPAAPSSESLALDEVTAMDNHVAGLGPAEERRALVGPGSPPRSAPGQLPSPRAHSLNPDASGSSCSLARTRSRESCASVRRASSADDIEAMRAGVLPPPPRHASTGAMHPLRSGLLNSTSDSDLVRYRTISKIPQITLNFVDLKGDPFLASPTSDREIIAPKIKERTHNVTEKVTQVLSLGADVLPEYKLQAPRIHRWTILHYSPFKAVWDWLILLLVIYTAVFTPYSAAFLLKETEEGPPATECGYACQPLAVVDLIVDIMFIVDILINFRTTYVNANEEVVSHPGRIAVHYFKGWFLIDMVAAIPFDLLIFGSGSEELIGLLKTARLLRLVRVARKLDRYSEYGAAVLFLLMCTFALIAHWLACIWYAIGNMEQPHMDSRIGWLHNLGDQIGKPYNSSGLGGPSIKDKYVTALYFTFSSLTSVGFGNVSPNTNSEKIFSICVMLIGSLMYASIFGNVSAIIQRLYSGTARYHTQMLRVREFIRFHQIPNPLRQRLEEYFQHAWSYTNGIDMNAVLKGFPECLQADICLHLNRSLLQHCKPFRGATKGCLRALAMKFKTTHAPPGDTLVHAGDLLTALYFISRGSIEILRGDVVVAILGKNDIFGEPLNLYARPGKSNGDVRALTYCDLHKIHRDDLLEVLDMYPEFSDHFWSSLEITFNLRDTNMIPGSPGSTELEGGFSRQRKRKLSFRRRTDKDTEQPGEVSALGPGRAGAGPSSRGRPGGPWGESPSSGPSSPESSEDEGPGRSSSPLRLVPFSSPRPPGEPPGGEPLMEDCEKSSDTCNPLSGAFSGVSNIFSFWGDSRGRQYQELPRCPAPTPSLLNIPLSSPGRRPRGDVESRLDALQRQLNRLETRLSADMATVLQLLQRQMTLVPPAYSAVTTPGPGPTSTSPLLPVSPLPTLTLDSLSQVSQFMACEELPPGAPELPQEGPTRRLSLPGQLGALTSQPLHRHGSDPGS

SMILES	hERG blockade
NCCSCC(N)C(=O)O (stereo unspecified)	1.01% (inactive)
O=C(Cn1ccc(=O)[nH]c1=O)Nc1ccc(C(=O)O)c(O)c1	-7.44% (inactive)
NS(=O)(=O)c1ccc(NC(=O)Nc2cccc3ccccc23)cc1	0.23% (inactive)
CCC12CCCN3CCc4c(n(c5ccccc45)C(=O)C1)C32 (stereo unspecified)	37.7% (active)
O=C(O)Cc1c[nH]c2ccc(F)cc12	-3.11% (inactive)
O=C(O)Cc1[nH]cnc1C(=O)O	-3.29% (inactive)
Cn1c(=O)c2[nH]c(CCNC(=O)c3ccccc3)nc2n(C)c1=O	-14% (inactive)
CC(CC(N)C(=O)O)C(=O)O (stereo unspecified)	1.62% (inactive)
Nc1n[nH]c2ccccc12	0.624% (inactive)
COc1ccc(N(CC(=O)O)N=O)cc1	1.49% (inactive)
NC1C2C(CC(=O)O)OCC=C3CN4CCC1(C(=O)C(=O)O)C4CC32 (stereo unspecified)	13% (inactive)
Cn1c(N)c(N=Nc2ccc(S(N)(=O)=O)cc2)c(=O)n(C)c1=O	31.1% (active)
O=C(O)c1cccc(S(=O)(=O)NCCO)c1	-15.6% (inactive)
Cc1cc2c(=O)[nH]c(N)nc2nc1C	-6.54% (inactive)
CC12CCC(=O)C=C1CCC1C2C(O)CC2(C)C(c3csc(-c4ccccc4)n3)CCC12 (stereo unspecified)	-6.87% (inactive)
Cc1cc2ccccc2c[n+]1CC(O)C[n+]1cc2ccccc2cc1C	26.1% (active)
NC1(C(=O)O)CCCC1C(=O)O (stereo unspecified)	-13.4% (inactive)
O=C(O)c1ccc(C(=O)O)c2c(C(=O)O)ccc(C(=O)O)c12	-5.21% (inactive)
O=C(Nc1ccc(-c2cn3ccccc3n2)cc1)c1cc(Br)ccc1O	6.36% (inactive)
Nc1cccc2nsnc12	-4.23% (inactive)
O=C(Nc1cccc2ccccc12)c1ccccc1	-30.7% (active)
CCN(CC)CCN1C(=O)c2cccc3cc(N)cc(c23)C1=O	-2.82% (inactive)
N=C1C(O)C2(I)c3ccccc3N3C(=N)C(O)C4c5ccccc5N1C4C32 (stereo unspecified)	35.8% (active)
COc1cc(C(=O)O)c([N+](=O)[O-])c(OC)c1OC	23.9% (active)
CC(C)(C)c1ccc(OCC(=O)O)c(Cl)c1	-5.3% (inactive)
OCC(O)C(O)C(O)C(O)c1nc2ccc(Cl)cc2[nH]1 (stereo unspecified)	3.95% (inactive)

SMILES	hERG blockade
Cc1ccc(N=Nc2c(O)c(S(=O)(=O)O)cc3cc(S(=O)(=O)O)ccc23)c(C)c1	2.33% (inactive)
Cc1nc(N)nc2ccccc12	1.82% (inactive)
O=S(=O)(O)c1ccc2c(N=Nc3cccc4ccccc34)c(O)c(S(=O)(=O)O)cc2c1	8.62% (inactive)
c1ccc(-c2ccc(-c3ccc(C4=NCCN4)cc3)o2)cc1	134% (active)
O=C(O)CSc1ccn(Cc2ccccc2)c1	-5.01% (inactive)
CCCCCC(O)C1C(=O)OC(C)C(O)C=CC=CC=CC=CC=C(C)C(O)CC(O)CC(O)CC(O)CC(O)CC(O)CC1O (stereo unspecified)	-9.84% (inactive)
O=C1C=C(N2CCN(c3ccccn3)CC2)C(=O)c2c(O)ccc(O)c21	23.2% (active)
SC1CCCN(Cc2ccccc2)C1 (stereo unspecified)	10.8% (inactive)
CC(=O)NC(Cc1ccc(O)cc1)C(=O)O (stereo unspecified)	-8.5% (inactive)
C[N+]1(C)CCOC(O)(c2ccccc2)C1 (stereo unspecified)	17.7% (inactive)
Nc1nccc(Nc2ccc(S(N)(=O)=O)cc2)n1	20.2% (active)
N=C(N)SCCSC(=N)N	9.63% (inactive)
CN(CCc1ccccn1)c1ccc2c(c1)C(=O)c1ccccc1-2	75.4% (active)
O=C(O)c1c[nH]c2c(ccc3[nH]cc(C(=O)O)c(=O)c32)c1=O	22.9% (active)
CN(C)CCCN1c2ccc3ccccc3c2Sc2cccc(Cl)c21	30.4% (active)
OCC(CCc1c[nH]c2ccccc12)c1c[nH]c2ccccc12 (stereo unspecified)	53.3% (active)
c1ccc(CCN2CCN=C2Cc2ccccc2)cc1	11.4% (inactive)
Clc1ccc2c(NC3CCC(N4CCCCC4)CC3)ccnc2c1 (stereo unspecified)	53.4% (active)
CC(C)N(CC(=O)O)CC(=O)O	7.91% (inactive)
Clc1ccc2c(NCCNC3CCCCC3)ccnc2c1	63.2% (active)
Nc1nc(N)c2nn(-c3ccc(C(=O)O)cc3)nc2n1	14.6% (inactive)
Clc1ccc(CSCCc2ccncc2)cc1Cl	14.8% (inactive)
NC(N)=NC(CC(=O)O)c1ccccc1 (stereo unspecified)	10.4% (inactive)
NC(N)=NCC(N)C(=O)O (stereo unspecified)	-1.09% (inactive)
NC(=O)N=C(N)NC(=O)c1ccccc1	-1.06% (inactive)
O=C(O)COc1c(Cl)cc(Cl)c2cccnc12	-8.13% (inactive)

SMILES	hERG blockade
COC(=O)CCC(C)C1CCC2C3CCC4CC(O)CCC4(C)C3CCC12C (stereo unspecified)	3.2% (inactive)
O=P(O)(O)OC1OC(CO)C(O)C(O)C1O (stereo unspecified)	-24.6% (active)
COc1cc(CN2CCCCC2)cc2cc(C(=O)O)c(=O)oc12	4.84% (inactive)
O=[N+]([O-])c1ccc(NN=C2c3ccccc3Cc3ccccc32)c([N+](=O)[O-])c1	8.87% (inactive)
COc1ccc2c(Cl)cc(NC(=S)Nc3ccccc3)nc2c1	-8.81% (inactive)
O=C(O)CC(=Cc1ccccc1)C(=O)O	-18.3% (inactive)
COc1cccc2c1C(=O)c1c(O)c3c(c(O)c1C2=O)CC(O)(C(=O)CO)CC3OC1CC(N)C(O)C(C)O1 (stereo unspecified)	3.44% (inactive)
NCOC(=O)Cc1ccc(Br)cc1	-16.9% (inactive)
O=C(O)c1ccc(OCc2ccccc2)c(Cl)c1	4.92% (inactive)
Nc1ncnc2c1ncn2CCCCC(=O)O	-16.5% (inactive)
Cn1c(=O)c2[nH]c(C3CC(=O)CC(c4nc5c([nH]4)c(=O)n(C)c(=O)n5C)N3)nc2n(C)c1=O (stereo unspecified)	-8.89% (inactive)
NC(CSC(=O)c1ccccc1)C(=O)O (stereo unspecified)	8.51% (inactive)
COc1cc2c3cc1Oc1cc(ccc1O)CC1c4c(cc(OC)c(O)c4Oc4ccc(cc4)CC3[N+](C)(C)CC2)CC[N+]1(C)C (stereo unspecified)	11.2% (inactive)
CN(C)CCNc1nc2c(c(=O)n(C)c(=O)n2C)n1C	34% (active)
CC(C)(C)COS(=O)OCC(C)(C)C	-13.1% (inactive)
Cc1ccc(C2(C)CCC(=NN=C3CCC(C)(c4ccc(C)c(C)c4)c4cc(C)c(C)cc43)c3cc(C)c(C)cc32)cc1C (stereo unspecified)	5.6% (inactive)
O=C(O)CCCSc1ccccc1	8.71% (inactive)
CC(C)CCNc1ncnc2[nH]ncc12	0.816% (inactive)
CN(N=O)c1ccc(C=Cc2ccnc3ccccc23)cc1	18.7% (inactive)
CC(CCC(=O)O)C(=O)O (stereo unspecified)	2.86% (inactive)
O=[N+]([O-])c1ccc2c(c1)Cc1cc(N=Cc3ccc4c(c3)OCO4)ccc1-2	-2.54% (inactive)
CC(=NNC(=O)c1ccncc1)c1ccc2ccccc2c1O	-2.47% (inactive)
O=c1[nH]c(SCc2c(Cl)c(Cl)c(Cl)c(Cl)c2Cl)nc(=S)[nH]1	-9.32% (inactive)
Nc1cc(S(N)(=O)=O)ccc1SSc1ccc(S(N)(=O)=O)cc1N	-0.877% (inactive)
CC(C)C1=CC23CCC4C(C)(C(=O)O)CCCC4(C)C2CC1C(C(=O)O)C3C(=O)O (stereo unspecified)	6.18% (inactive)
CN(C)Cc1cc(C(C)(C)C)ccc1-c1ccc(C(C)(C)C)cc1CN(C)C	17.8% (inactive)

SMILES	hERG blockade
Cc1cc(N)c2cc(NC(=O)Nc3ccc4nc(C)cc(N)c4c3)ccc2n1	1.21% (inactive)
O=C(O)C(=Cc1ccnc2ccccc12)C(=O)O	3.04% (inactive)
Cn1c(=O)c2[nH]c(CCCCC(=O)O)nc2n(C)c1=O	-14.9% (inactive)
Cc1ccc2nc(NN=Cc3cccc(C)n3)cc(C)c2c1	26.3% (active)
N=C(N)c1ccc(-c2ccc(-c3ccc(C(=N)N)cc3)o2)cc1	38.8% (active)
CC(O)(c1ccccc1)c1nccc2ccccc12 (stereo unspecified)	0.101% (inactive)
Oc1cccc2ccc(SSc3ccc4cccc(O)c4n3)nc12	0.631% (inactive)
Nc1nc2nc3c(nc2c(=O)[nH]1)CN(c1ccc(C(=O)O)cc1)C3=O	-6.18% (inactive)
CC(C)N1CCN(c2ccncc2S(=O)(=O)N2CCCCC2)CC1	4.4% (inactive)
Cc1c[n+](=O)c2ccccc2n1[O-]	-5% (inactive)
CC(=NNS(=O)(=O)c1ccc(C)cc1)P(=O)(O)O	15.5% (inactive)
CC(=O)OC1CCC2(C)C(=CCC3C2CCC2(C)C3CC3OC4(CCC(C)CN4)C(C)C32)C1 (stereo unspecified)	-9.31% (inactive)
Cc1n[nH]c2ccccc2c1=O	-1.27% (inactive)
CC(=O)C(C)CCOC1(C)OCCC1C (stereo unspecified)	-22.8% (active)
CN=C(N)N=C(N)Nc1cc2ccccc2c2ccccc12	-54.4% (active)
Oc1c(C(Nc2ccccn2)c2ccccc2)ccc2cccnc12 (stereo unspecified)	12.1% (inactive)
CC(CCN)(CCN)[N+](=O)[O-]	-18.2% (inactive)
OC(C1=CC(=Cc2ccncc2)c2ccccc21)c1ccncc1 (stereo unspecified)	1.87% (inactive)
O=C(O)c1ccc([N+]2=Cn3c(nc4ccccc43)C2)cc1	6.37% (inactive)
COc1ccc2c(c1)[n+]([O-])c(C(C)=NNC(N)=S)c(C)[n+]2[O-]	-7.37% (inactive)
N=C(N)C(N=Nc1ccccc1)C(=N)N (stereo unspecified)	14.2% (inactive)
COc1ccc2c(c1)N(CCC1CCCCN1C)c1ccccc1S2 (stereo unspecified)	59.1% (active)
Fc1cccc(CSc2ncnc3c2ncn3C2CCCS2)c1 (stereo unspecified)	12.5% (inactive)
